Test results: PubChem BioAssay (NCI)
This is part of a sample that, as a whole, favours compounds with a hit. Of some 83,000 tested, about 20% had one in any assay.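 Percent growth is the endpoint: 0 to 100 indicates growth inhibition (40 means 60% inhibition), 0 means no net growth, and negative values indicate cell death.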 Calls of active or inactive are those of the source. Rule for the calls: active = growth percent below 10; inactive = the rest.

What was measured:
Assay in all cases: NCI-60 one-dose screen, 48 h (100 = growth as untreated, 0 = no growth, -100 = all killed)
Conditions in all cases: 10 µM unless noted
[1] = test system: SR leukemia
[2] = test system: RPMI-8226 leukemia
[3] = test system: OVCAR-8 ovarian
[4] = test system: OVCAR-5 ovarian
[5] = test system: OVCAR-4 ovarian
[6] = test system: SK-OV-3 ovarian
[7] = test system: IGROV1 ovarian
[8] = test system: OVCAR-3 ovarian
[9] = test system: HS 578T breast
[10] = test system: NCI/ADR-RES ovarian

Measured: growth

CC[C@H](CO)Nc1nc(NCc2ccccc2)n2ncc(C(C)C)c2n1
inactive: [3] 28.6% | [4] 22.4% | [5] 11.8% | [6] 51.5% | [7] 14.5% | [10] 19.5%
active: [1] -44.9% | [2] -40.6% | [8] 5.88% | [9] 7.24%

O=C(/C=C\c1cccc([N+](=O)[O-])c1)c1ccccc1
inactive: [1] 12.7% | [3] 74.1% | [4] 111% | [5] 54.4% | [6] 115% | [10] 83.6%
active: [2] 0.104% | [7] -53% | [8] -83%

CCCN(CCC)CN(CCC)CCC
inactive: [1] 101% | [2] 99.9% | [3] 105% | [4] 102% | [5] 117% | [6] 102% | [7] 111% | [8] 92.1% | [9] 98.8% | [10] 105%

O=C1C=CC(=O)N1c1ccc(Cc2ccc(N3C(=O)C=CC3=O)cc2)cc1
inactive: [1] 92.6% | [2] 81.6% | [3] 103% | [4] 86.4% | [5] 201% | [6] 101% | [7] 89.7% | [8] 125% | [9] 94.7% | [10] 99.4%

O=c1c2cccc3c(Nc4c(F)cccc4F)ccc(c32)c2nc3ccccc3n12
inactive: [1] 21.5% | [2] 75.4% | [3] 92.9% | [4] 99.5% | [5] 82.9% | [6] 89.1% | [7] 53.4% | [8] 91.5% | [9] 110% | [10] 95.4%

CC(C)n1cc2c(N)ncnc2n1
inactive: [1] 97.5% | [2] 107% | [3] 108% | [4] 109% | [5] 95.5% | [6] 106% | [7] 107% | [8] 104% | [9] 105% | [10] 107%

CSc1ccc(N=C=C(c2ccccc2)c2ccccc2)cc1
inactive: [1] 50.7% | [2] 88.5% | [3] 89% | [4] 93.2% | [5] 110% | [6] 90.1% | [7] 95.7% | [8] 103% | [9] 86.8% | [10] 104%

COc1ccc(OCC(=O)Nc2ccc(-c3nc4ccccc4s3)cc2C)cc1
inactive: [1] 76.1% | [2] 66% | [3] 113% | [4] 78.1% | [5] 55% | [6] 99.5% | [7] 35.2% | [8] 102% | [9] 87.8% | [10] 85%

COc1ccc2c(c1)C(=O)/C(=C/c1cccc(OCC(=O)Nc3nc4c(s3)CCCC4)c1)O2
inactive: [3] 10.4% | [6] 119% | [10] 10.4%
active: [1] -17.2% | [2] -6.7% | [4] -13.6% | [5] 8.81% | [7] -47.4% | [8] -68.6% | [9] -16.2%

Cl/C(=N\Nc1ccccc1)c1ccccc1
inactive: [1] 123% | [2] 104% | [3] 75.8% | [4] 99.1% | [5] 92.1% | [6] 89.4% | [7] 85.6% | [8] 91.4% | [9] 108% | [10] 82.9%

O=C1Nc2ccccc2C12CC(c1ccccc1)=NN2 (stereo not given)
inactive: [2] 47.3% | [3] 70.5% | [4] 83.8% | [5] 77.2% | [6] 59.4% | [7] 43% | [8] 39.6% | [9] 87.9% | [10] 41.5%
active: [1] -7.86%

Nc1cc2ccncc2c2ccccc12
active: [1] 0.467%
inactive: [2] 84.1% | [3] 57.6% | [4] 76.2% | [5] 82.4% | [6] 66.2% | [7] 58.7% | [8] 75.4% | [9] 116% | [10] 53.2%

CN1CCN(Cc2ccc(NC(=O)c3cncc(C#Cc4c(N)ncc5ccc(C#N)cc45)c3)cc2C(F)(F)F)CC1
inactive: [6] 127% | [8] 90.9% | [9] 50.8%
active: [1] -13% | [2] -23% | [3] -40% | [4] -84.5% | [5] -73.9% | [7] -53.6% | [10] -30.5%

O=C1C[C@H](Sc2nc(-c3ccc(F)cc3)cc(C(F)(F)F)n2)[C@H]2CO[C@@H]1O2
inactive: [1] 17.9% | [2] 96.9% | [3] 97.4% | [4] 105% | [5] 108% | [6] 108% | [7] 115% | [8] 91.6% | [9] 109% | [10] 106%

C=C1CC2(OC1=O)C(=O)N(CCCCCCCCCCCCN1C(=O)C3(CC(=C)C(=O)O3)c3ccccc31)c1ccccc12 (stereo not given)
inactive: [3] 57% | [4] 99.9% | [5] 88.9% | [6] 105% | [7] 64.8% | [8] 66.8% | [10] 83.2%
active: [1] 2.62% | [2] 3.98%

CC#CC#Cc1cccc(=O)o1
active: [1] -9.17% | [8] 7.67%
inactive: [2] 45.6% | [3] 65.8% | [4] 101% | [5] 91.6% | [6] 104% | [7] 65.1% | [10] 90.1%

O=C1c2cccnc2C(=O)c2c1c(C(=O)OCCN1CCOCC1)c1ccccn21
active: [1] -10.1% | [3] 9.13% | [4] -9.33% | [6] -0.946% | [7] 1.32% | [8] -6.91% | [10] 5.58%
inactive: [2] 10.1% | [5] 24.2%

O=C1CC(c2nc3ccccc3[nH]2)CN1C1CCCCC1 (stereo not given)
inactive: [1] 97.4% | [2] 106% | [3] 95.2% | [4] 108% | [5] 102% | [6] 101% | [7] 108% | [8] 110% | [10] 94.2%

COc1cc(C2C(C(=O)c3cccs3)=C(O)C(=O)N2CCN2CCOCC2)cc(OC)c1OC (stereo not given)
inactive: [1] 111% | [2] 108% | [3] 113% | [4] 108% | [5] 110% | [6] 109% | [7] 100% | [8] 102% | [10] 107%

CCCCNC(=O)NS(=O)(=O)c1ccc(N2N=C(c3cc(C)ccc3C)CC2c2cc(OC)c(OC)c(OC)c2)cc1 (stereo not given)
inactive: [1] 12.7% | [2] 28.3% | [3] 53.2% | [4] 95.9% | [5] 77.7% | [6] 68% | [7] 41.4% | [8] 53.3% | [10] 30.3%

CCOC(=O)c1cnc2cc(Cl)c(F)cc2c1Nc1cccc(NS(C)(=O)=O)c1
inactive: [1] 112% | [2] 105% | [3] 102% | [4] 93.2% | [5] 95.5% | [7] 91% | [8] 102% | [9] 93.7% | [10] 81%

Nc1nc2c(c3ncccc13)C(c1cccc(Br)c1)Cc1ncccc1-2 (stereo not given)
active: [1] 2.96% | [8] -8.61%
inactive: [2] 34% | [3] 26.6% | [4] 50.6% | [5] 58% | [6] 16.5% | [7] 42% | [10] 11.4%

COc1cnc2c(c1)C(=O)c1c-2n(CCCN2CCCC2)c(=O)c2cc([N+](=O)[O-])ccc12
inactive: [5] 10.4% | [9] 35.1%
active: [1] -1.06% | [2] -34.1% | [3] -37.2% | [4] -28.4% | [7] -5.7% | [8] -72.4% | [10] -20.2%

O=C1c2cc3c(cc2-c2c1c1cc(Cl)c(Cl)cc1c(=O)n2C[C@H](O)CO)OCO3
active: [1] -23.2% | [2] -8.53% | [3] -20.2% | [4] -23% | [5] -51.8% | [6] -54% | [7] -2.45% | [8] -54.2% | [10] -29.4%

O=c1c2cccc3c(Nc4ccccn4)ccc(c32)c2nc3ccccc3n12
inactive: [1] 10.2% | [2] 49% | [3] 75.4% | [4] 83.3% | [5] 69.1% | [6] 89.1% | [7] 56.6% | [8] 70% | [10] 74.6%

Nc1ccc(N2CCOCC2)cc1
inactive: [1] 110% | [2] 112% | [3] 105% | [4] 91.7% | [5] 92.8% | [7] 105% | [8] 99.7% | [9] 125% | [10] 85.6%

O=C1C2CC=CCC2C(=O)N1CNc1ccc(Cl)cc1 (stereo not given)
inactive: [1] 126% | [2] 116% | [3] 110% | [4] 87.6% | [5] 112% | [7] 74.6% | [8] 107% | [9] 79.3% | [10] 95.2%

CNc1cc2nc3cc(NC)c(C)cc3cc2cc1C
inactive: [4] 24.5% | [5] 10.8% | [7] 21.1% | [9] 13.1% | [10] 40.7%
active: [1] -27.6% | [2] 3.16% | [3] 2.25% | [8] 3.6%
